# Results as given in the supplement of paper PMC10681739.
# Legend:
# [1] = target: T1, ETS1 (UniProt P14921); assay: ETS1 binding intensity (PBM fluorescence), ETS1 alone (arbitrary fluorescence units); higher = stronger binding; conditions: ETS1 concentration 1 nM; RUNX1 concentration 0 nM
# T1 sequence: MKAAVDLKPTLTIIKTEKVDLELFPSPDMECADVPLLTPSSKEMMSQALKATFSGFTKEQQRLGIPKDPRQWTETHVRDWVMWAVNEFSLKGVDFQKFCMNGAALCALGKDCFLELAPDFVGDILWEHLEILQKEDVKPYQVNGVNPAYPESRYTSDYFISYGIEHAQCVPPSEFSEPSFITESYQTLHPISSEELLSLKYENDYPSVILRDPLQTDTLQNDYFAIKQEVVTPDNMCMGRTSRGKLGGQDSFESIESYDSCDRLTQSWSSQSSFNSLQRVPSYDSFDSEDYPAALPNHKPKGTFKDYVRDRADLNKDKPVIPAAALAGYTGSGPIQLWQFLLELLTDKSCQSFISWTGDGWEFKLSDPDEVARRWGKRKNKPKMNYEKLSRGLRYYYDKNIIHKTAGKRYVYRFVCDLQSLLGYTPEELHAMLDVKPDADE
# [2] = target: RUNX1 (UniProt Q01196); assay: RUNX1 binding intensity (PBM fluorescence), RUNX1 alone (arbitrary fluorescence units); higher = stronger binding; conditions: RUNX1 concentration 2 nM; ETS1 concentration 0 nM
# Description: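 Cooperative gcPBM on 36-bp genomic probes with neighbouring ETS1 and RUNX1 sites. Recombinant human RUNX1 (2 nM) was incubated alone or with ETS1 (25 nM) and detected with anti-RUNX1 antibody plus Alexa488 secondary. Values are medians over 4 replicate spots; the RUNX1+ETS1 data were normalised to the RUNX1-only data. The probes sit in constant array flanks that are not printed.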
# [3] = target: T1, ETS1; assay: ETS1 binding intensity (PBM fluorescence) in presence of RUNX1, normalised to ETS1-only experiment (arbitrary fluorescence units); higher = stronger binding; conditions: ETS1 concentration 1 nM; RUNX1 concentration 25 nM
# 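For RUNX1 binding intensity (PBM fluorescence), RUNX1 alone in this document: Full-length recombinant human RUNX1 bound to double-stranded 36-bp genomic probes on a high-density microarray, scored as Alexa488 fluorescence per spot via anti-RUNX1 antibody, median of four replicate spots.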
# Chain of RUNX1 (Q01196 whole entry): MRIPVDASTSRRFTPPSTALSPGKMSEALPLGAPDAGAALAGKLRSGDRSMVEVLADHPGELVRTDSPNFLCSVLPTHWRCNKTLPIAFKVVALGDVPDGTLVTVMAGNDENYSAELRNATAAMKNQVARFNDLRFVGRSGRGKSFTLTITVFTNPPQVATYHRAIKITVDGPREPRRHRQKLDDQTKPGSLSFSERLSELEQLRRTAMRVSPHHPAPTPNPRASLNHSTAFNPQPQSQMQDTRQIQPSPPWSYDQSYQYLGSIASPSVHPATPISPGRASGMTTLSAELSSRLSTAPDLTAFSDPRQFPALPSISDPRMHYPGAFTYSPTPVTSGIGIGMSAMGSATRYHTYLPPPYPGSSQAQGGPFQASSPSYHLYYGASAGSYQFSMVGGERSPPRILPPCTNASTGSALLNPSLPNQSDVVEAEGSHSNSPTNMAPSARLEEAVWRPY
Sequence,ETS1 binding intensity [1],RUNX1 binding intensity [2],ETS1 binding intensity [3]
GCAAAGATACATCCTTCTCCCCACAGACTAAGTTTC,490,,
TGGCTGTGTCCCGGAAGTGGTCATAAGCTGGGTCCC,8520,730,
TGGGGCCCGGAAGCGCTGGCGCCTTGCGGCCAGAAG,1500,707,
GCAGAAGGAAGTGTGGCTTGGCGCGGTGGCTCACAC,475,,
ATGCCTTCTTCCAGAGGATGTGGTCGCTACTAGTGG,1320,725,
TCCCACTGCGACGGAAGCACAGCGGTTAAGATTGCA,821,792,
AGTTACAGTAAAGGATGTGGTGAAACAGATGTTTAT,847,781,
ACCGGGTGCTGAGGAGGAAGTGGTTGCTATAACCCC,2350,741,3420
TGGCTGTTCAGCCTTCCGCTTGTGGCTCCACCCCCG,594,,
GGACAGGAAGTTCCTGCAGCTTCTACCACAAACCTA,2450,829,
CGTTATTTCCGGGGCTGGGTTAACGCAGCGGTTCCA,631,,
CCATCTTCATACAGGATGCTGTGGTATGTAAAACAA,2110,787,3590
GACAGACCTTAGGAAGTCGCGGTTTCATCAGGGCTT,422,916,
CTTCTCGCGGAAGCGGCACAAGCCGCAGTACAGCGC,301,,
AGGAGAGGATGTTGCTTGAAGGTGTGGTCTCCTCCA,549,,
GACAGTCATGTTTCAGGATGTGGTTTTAGCCAAAGG,1550,816,13200
GTGGATTTCACATCCTGTCCTAGCGGTATGTTTGTC,1470,783,1610
GGTTCATTTCCTTTTCCTCCTTGTGGTATAAAAGAG,697,1210,985
AGGGACTTCCGGTGACCAGAGCACTAGCGCCGCAAA,2160,768,1990
GGGGCTGGGAAAGGATGTGGTAAGGGCCAGTCAGTC,884,749,3240
GCCCCCGGAAGCTGTCGCCCCGTGCGGTGTGTGCTG,1600,787,2000
TAGGCAGGCAGGATGTGCCTATAAGCCACATGAATG,1930,726,2240

Sequence,ETS1 binding intensity [1],RUNX1 binding intensity [2],ETS1 binding intensity [3]
TTTTATCCTTCCTTTTTTGTTCTTTGTGGTGGAGGT,465,1840,521
TCCCCCACTTCCTGGCAGCAGCAGTGTGGTGAGGAG,845,879,996
CTCGCGATTCCTCTTCCGCTGCGGTCTCCTTAACAC,634,1290,841
GACAGAGGAAACTAGGTGTGACAACCACAAACAGCT,432,882,651
ATGCCTGTAGGAGGATGTGGTTTCTACACAACTCTG,981,926,5640
TGGGGACAGGAAATGTTTACTGCCTGTGGCTTGCTG,3340,705,4240
CCGGGCGCCACTTCCGGTCCCCGTGGTCACGTGACC,14800,904,16100
CATGGTTGTTATTTCCTCACCACAATATGTGACATT,386,1200,463
TGCCTTCTACTCCGGAACTCAGACCGCTGCCTTCTA,759,1090,979
GGGCCCGGGCCAGGAAGTGGTTTTGCAGAGGTGTTT,4630,763,7660
CCTCCTCCAGACCATCCTGGAAACCACTGCCGTTCT,561,1380,488
GCCCCCGGCTGGGCAGGATGTGGTGGCAGCTGCAGG,4040,743,5380
GAGTGACTGCTAACGGATGTGTGGTTTCTTTAGTTT,2000,926,6590
CCGGGACAGGAAGAGGCTGGGGACCGCGGCGAAGGT,1440,710,1550
TCCCCGGCAGCTTCCTCGCCCCGACCGCAGTGTTCC,368,1780,798
CTTGTTCTATTTCCTGTTTGTGGTGAGTGACTGTCT,4300,1520,8610
GCGAGGAGACAACTTCCTTTTGTGGTCTGACCCTGG,638,857,1590
CTGAGTGAGACAGGATGTGGGCAGACCTCTAACACA,5110,733,11000
TTGTCGGGTATGGGATGTGGGCAGAGAGTATGATGG,604,866,835
TGATTAAAAACAGGATGTGGGTGAATAGTCATGCAT,4810,759,7580
TTTATCATGAATGCAGGATGTGGGCAAACTCGCATC,2340,749,6100
CGAAAGTGACCGGAAGTAACCGCCGGGCCAAGATGG,17800,795,18200
